This is an account of results in PubChem BioAssay AID2023 (NMMLSC, 2009).

Hit rate of the full screen: of about 320,000 compounds, about 1,100 (0.34%) were called active. The entries come from a sample that favours actives as a whole. Values without a mark were called inactive.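 Rule for the calls: active = GFP response vs DMSO above a set limit, about the screen mean plus 3 SD (cut at about 150% in these data); inconclusive = under 70 cell events counted for the yeast strain; inactive = the rest.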

The nature of the assay: TOR pathway LAP4-GFP level changes – S. cerevisiae, multiplex flow cytometry, MLPCN library, primary screen (AID 2023). The conditions noted are these: 3 h, at 10 µM, active compounds read high, median GFP as percent of DMSO wells.
`Cc1ccc2nc(SC(C)C(=O)NCc3ccco3)[nH]c2c1` (configuration not stated): the GFP response vs DMSO was 111%.

For the molecule `O=C(O)C1OC(C(=O)O)C2C1C(F)(F)C2(F)F` (configuration not stated), the GFP response vs DMSO is 99.4%.

In the case of `COc1cccc(/C=N/Nc2ncc(C(F)(F)F)cc2Cl)c1O`, the GFP response vs DMSO was 184% (active).

For `COC(=O)c1ccc(N2CCOCC2)c(NC(=O)c2ccc(Br)o2)c1`, the GFP response vs DMSO was 84.3%.

As to `CCS(=O)(=O)c1cc([N+](=O)[O-])c(Sc2ccccc2N)s1`, the GFP response vs DMSO was 100%.

`CC1C=CCC2C(=O)N(c3cccc(C(=O)N4CCCCCC4)c3)C(=O)C12` (configuration not stated): the GFP response vs DMSO is 97.9%.

For the molecule `Cc1onc(-c2ccccc2)c1C(=O)NNC(=S)NC(=O)c1ccc(F)cc1`, the GFP response vs DMSO was 102%.

`Cc1cccc[n+]1CC(=O)c1ccccc1`: the GFP response vs DMSO is 91.6%.

For `O=C(c1ccc(Cl)c([N+](=O)[O-])c1)N1CCN(c2ccccc2)CC1`, the GFP response vs DMSO is 165% (active).

Turning to `NS(=O)(=O)c1ccc(CCNC(=O)CCCn2c(SCC(=O)N3CCCC3)nc3ccsc3c2=O)cc1`, the GFP response vs DMSO was 101%.

With `Cc1ccc(S(=O)(=O)N(C)C)cc1NC(=O)c1ccc(-n2cncn2)c([N+](=O)[O-])c1`, the GFP response vs DMSO is 98%.

For `CCOc1ccc(NC(=O)CN(C)C(=O)COc2cccc(CC)c2)cc1OCC`, the GFP response vs DMSO is 100%.

In the case of `CCN1/C(=C/c2ccc3ccc(C)cc3[n+]2CC)Sc2ccccc21`, the GFP response vs DMSO was 319% [may fluoresce green] (active).

Consider `COc1ccc(N2CCN(S(=O)(=O)c3cc(Br)cnc3N)CC2)cc1`, for which the GFP response vs DMSO was 100%.

Consider `CCOc1ccc(-n2c(SC(C)C(=O)OC)nc3c(c2=O)SCC3)cc1` (configuration not stated), for which the GFP response vs DMSO is 95.9%.

Regarding `O=C(Nc1ccc2ccccc2c1)/C(=C/c1cccc(Br)c1)NC(=O)c1ccco1`, the GFP response vs DMSO is 91%.

With `CCc1ccc2c(c1)C1(NN=C(c3ccccc3)S1)C(=O)N2` (configuration not stated), the GFP response vs DMSO was 169% (active).

On to `Brc1ccc(Nc2c3c(nc4ncnn24)CCC3)cc1`, for which the GFP response vs DMSO was 103%.

Consider `O=C(CSc1ncn[nH]1)N/N=C/c1ccc(F)cc1`, for which the GFP response vs DMSO was 117%.

For `CCc1ccc(S(=O)(=O)N/N=C\c2ccc([N+](=O)[O-])o2)cc1`, the GFP response vs DMSO is 87.6%.

As to `CCOC(=O)c1cc2cc3ccccc3cc2oc1=O`, the GFP response vs DMSO is 88.3%.

As for `Cn1ncc(N2CCN(S(=O)(=O)c3ccc(Br)cc3)CC2)c(Cl)c1=O`, the GFP response vs DMSO is 170% (active).
